# Screening results (PubChem BioAssay)
# STK33 inh: inhibitors of human STK33 kinase; hit rate 0.44% among 27,000; Q9BYT3; ADP-Glo luminescence, MBP substrate; AID 2322; inhibition, % at 12.5 µM; in the data active = inhibition above about 20%
# Target sequence (Q9BYT3 whole entry, looked up): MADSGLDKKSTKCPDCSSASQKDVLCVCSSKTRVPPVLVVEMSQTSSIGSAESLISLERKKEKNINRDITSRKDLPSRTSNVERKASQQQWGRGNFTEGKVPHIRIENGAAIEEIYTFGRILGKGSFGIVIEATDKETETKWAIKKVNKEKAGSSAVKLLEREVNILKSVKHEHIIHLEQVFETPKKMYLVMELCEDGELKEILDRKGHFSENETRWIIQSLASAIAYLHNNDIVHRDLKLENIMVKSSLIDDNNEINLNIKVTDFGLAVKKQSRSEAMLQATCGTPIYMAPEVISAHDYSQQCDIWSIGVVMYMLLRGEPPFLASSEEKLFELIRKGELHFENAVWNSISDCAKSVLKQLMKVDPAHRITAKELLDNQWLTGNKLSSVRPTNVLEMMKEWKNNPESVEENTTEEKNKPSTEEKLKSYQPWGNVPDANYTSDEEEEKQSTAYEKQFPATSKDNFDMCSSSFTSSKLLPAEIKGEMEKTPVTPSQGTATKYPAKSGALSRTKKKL
# NOMO-1 viab: STK33 inhibitor candidate reducing NOMO-1 cell viability | hit rate 7.5% among 37,000 | inhibition, % (test concentration not listed) | NOMO-1 AML viability, CellTiter-Glo luminescence, 72 h | AID 2330; in the data active = inhibition above about 80%
# PD-1 reverse act: reversal of PD-1 mediated T-cell inhibition; primary human CD4 T cells, PD-L1 beads, CellTiter-Glo 96 h; activation, % (concentration not given with the values); 29,000 tested, under 10 active; call rule not given here;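 note: 0% = median vehicle wells and 100% = positive control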
# * marks the source's active call; other numbers are inactive results; ? = inconclusive; / = no result given. Shown is part of a subset that was picked to be rich in hits.
SMILES,STK33 inh,NOMO-1 viab,PD-1 reverse act
COc1ccccc1OC(=O)NC(C)C,/,-4,0
CC(C)NC(=O)Nc1ccc2c(c1)CC(=O)N([C@@H](C)CO)C[C@H](C)[C@H](CN(C)CC1CCCCC1)O2,-5,9,1
CNC(=O)Cc1coc2ccc3ccccc3c12,/,15,0
Cn1cnnc1Sc1cc(C#N)c(C#N)cc1Sc1nncn1C,0,22,5
O=C(CSc1nc(-c2ccccc2)c(-c2ccccc2)[nH]1)Nc1ccc(F)cc1,-4,?,-7
Cc1cc(C(=O)Nc2cccc3c2O[C@H](CN(C)Cc2ccc(Oc4ccccc4)cc2)[C@H](C)CN([C@@H](C)CO)C3=O)n(C)n1,/,2,1
COc1cc(O)c(C(=O)CCc2ccccc2)c(O)c1Cc1ccccc1O,-1,?,0
COc1ccc(NC(=O)Nc2ccc3c(c2)C(=O)N([C@H](C)CO)C[C@@H](C)[C@H](CN(C)Cc2ccc(Cl)c(Cl)c2)O3)cc1,0,-13,3
C[C@H]1CN([C@@H](C)CO)C(=O)Cc2cc(NC(=O)Nc3ccc(C(F)(F)F)cc3)ccc2O[C@@H]1CN(C)S(=O)(=O)c1ccccc1,0,5,2
N#Cc1ccccc1NC(=O)CSc1ccccn1,/,27,0
C[C@@H]1CN([C@H](C)CO)C(=O)c2cc(NC(=O)Nc3ccccc3)ccc2O[C@@H]1CN(C)Cc1ccc(C(F)(F)F)cc1,-2,58,1
CN(C)/C=C/C(=O)c1sc(SCc2ccc(Cl)cc2)c2c1CC(C)(C)CC2=O,/,113*,-1
Cc1cc(S(=O)(=O)Nc2ccc(C(=O)O)cc2)c(C)c(S(=O)(=O)c2ccc(Cl)cc2)c1,-5,19,1
Cc1ccc(S(=O)(=O)N(C)C[C@@H]2Oc3ccc(NC(=O)Nc4ccccc4)cc3CC(=O)N([C@H](C)CO)C[C@H]2C)cc1,3,10,/
O=C(O)c1cccc(CN2CCN(c3ccccc3)CC2)c1,/,21,-1
CC1CC(=O)[C@]2(C)CC[C@]3(C)C(C(=O)C(O)C4[C@@]5(C)CC[C@H](O)C(C)(C(=O)O)C5CC[C@]43C)C2C1C (stereo not given in full),0,119*,-12
C[C@@H]1CN([C@@H](C)CO)C(=O)c2cc(NC(=O)Nc3ccccc3)ccc2O[C@H]1CN(C)Cc1ccc(Oc2ccccc2)cc1,/,112*,-1
CC(=O)OC1COC(OC2C(O)C(C)OC(OC3C(OC4CCC5(C)C(CCC6(C)C5CC=C5C7CC(C)(C)CCC7(C(=O)O)CCC56C)C4(C)CO)OCC(O)C3O)C2O)C(O)C1OC(C)=O (stereo not given),-4,122*,-9
COCCC(=O)C1=CSC2=C(C(=O)CC(C)(C)C2)C1c1ccncc1 (stereo not given),/,46,-2
O=C1O[C@H](c2ccccc2)[C@H](c2ccccc2)N2[C@H]1[C@@H](C(=O)Nc1nc3ccccc3s1)[C@]1(C(=O)Nc3ccc(C#CC4(O)CCCCCC4)cc31)[C@H]2c1ccccc1OCCO,0,/,/
Cc1noc(C)c1S(=O)(=O)Nc1ccc2c(c1)CC(=O)N([C@@H](C)CO)C[C@H](C)[C@H](CN(C)Cc1ccc(C(F)(F)F)cc1)O2,-6,83*,-3
Cc1noc(C)c1S(=O)(=O)Nc1cccc2c1O[C@H](CN(C)Cc1ccc(C(=O)O)cc1)[C@@H](C)CN([C@H](C)CO)C2=O,/,-6,1
OC(c1cc(C(F)(F)F)nc2c(C(F)(F)F)cccc12)C1CCCCN1 (stereo not given),-1,129*,-7
COC(=O)CNC(=O)c1cn(-c2ccccc2)nc1-c1ccc(OC)cc1,-2,113*,0
Cc1ccc(S(=O)(=O)Nc2ccc3c(c2)C(=O)N([C@H](C)CO)C[C@H](C)[C@H](CN(C)S(=O)(=O)c2ccc(Cl)cc2)OCCCC[C@@H](C)O3)cc1,3,111*,-10
SMILES,STK33 inh,NOMO-1 viab,PD-1 reverse act
NC[C@@H]1O[C@H](c2ccccc2)Cc2c1ccc(O)c2O,0,112*,/
Cc1sc2nc3c4ccccc4c(NCCO)nn3c(=O)c2c1C,/,-11,0
Cc1ccc(-n2c(=O)c3c4c(sc3n3c(SCC(=O)c5ccc(F)cc5)nnc23)CCCC4)cc1,3,96*,/
C[C@H]1CN([C@@H](C)CO)C(=O)Cc2cc(NC(=O)Nc3ccc(F)cc3)ccc2O[C@H]1CN(C)Cc1ccc(Cl)c(Cl)c1,/,127*,/
CCCCCCCC(O)C(O)C1CC(OC)=CC(=O)O1 (stereo not given),-3,5,0
CC(C(=O)O)N(c1ccc(Cl)cc1)S(C)(=O)=O (stereo not given),0,-14,/
O=C1OCCC1Sc1nnc(-c2ccccc2[N+](=O)[O-])o1 (stereo not given),-3,16,/
Cc1ccccc1-c1nnc(-c2cc(C(C)(C)C)nn2Cc2ccc(F)cc2)o1,0,20,1
CCn1c(SCC(=O)c2ccc(OC)cc2)nnc1-c1cc2cc(Br)ccc2o1,0,-20,-1
C[C@@H]1CN([C@@H](C)CO)C(=O)c2cc(NS(=O)(=O)c3cccs3)ccc2O[C@@H]1CN(C)Cc1ccc(-c2ccccc2)cc1,2,91*,1
O=C(O)c1ccc(Cl)c(S(=O)(=O)N2CCCC2C(=O)O)c1 (stereo not given),-2,8,2
C[C@@H]1CN([C@H](C)CO)C(=O)c2cccc(NC(=O)CCCCCC(=O)Nc3ccccc3N)c2O[C@H]1CN(C)S(=O)(=O)c1ccc(Cl)cc1,/,121*,0
C[C@H](CO)N1C[C@H](C)[C@H](CN(C)Cc2ccc(Cl)c(Cl)c2)Oc2ccc(NS(=O)(=O)c3ccc(F)cc3)cc2CC1=O,11,107*,0
CCOc1ccccc1OCC(=O)Nc1cc(Cl)ccc1OC,-7,14,-4
C[C@H]1CN([C@@H](C)CO)C(=O)Cc2cc(NS(=O)(=O)c3ccc(Cl)cc3)ccc2O[C@H]1CN(C)Cc1ccc(C(=O)Nc2ccccc2N)cc1,/,139*,0
CCOC(=O)c1cc(-c2ccc(Cl)cc2)[nH]c(=O)c1C#N,/,-13,0
C[C@@H]1CN([C@@H](C)CO)C(=O)Cc2cc(NC(=O)Nc3ccc(C(F)(F)F)cc3)ccc2O[C@@H]1CN(C)C(=O)Nc1ccc(F)cc1,1,115*,-3
COc1ccccc1C1CCN(S(=O)(=O)c2ccccc2Br)CC1,/,-4,0
C[C@@H]1CN([C@H](C)CO)C(=O)Cc2cc(NS(=O)(=O)c3ccc(Cl)cc3)ccc2O[C@H]1CN(C)CC1CC1,-1,-13,1
C[C@@H]1CN([C@H](C)CO)C(=O)c2cccc(NC(=O)Nc3ccc(C(F)(F)F)cc3)c2O[C@@H]1CN(C)Cc1ccc(Cl)c(Cl)c1,/,76,-4
C[C@@H]1CN([C@H](C)CO)C(=O)Cc2cc(NS(=O)(=O)c3ccccc3)ccc2O[C@H]1CN(C)Cc1ccc(C(F)(F)F)cc1,3,49,-3
CC(C)OC(=O)Nc1cc(Cl)cc(Cl)c1,-3,59,-18
N#Cc1c(NC(=O)COc2ccc(C(=O)NC3CCCCC3)cc2)sc2c1CCC2,-3,58,-1
CO[C@H]1C[C@@H]2CC[C@@H](C)[C@@](O)(O2)C(=O)C(=O)N2CCCC[C@H]2C(=O)O[C@H]([C@H](C)C[C@@H]2CC[C@@H](O)[C@H](OC)C2)CC(=O)[C@H](C)/C=C(\C)[C@@H](O)[C@@H](OC)C(=O)[C@H](C)C[C@H](C)/C=C/C=C/C=C\1C,1,131*,-8
Cc1ccc(-n2c(SCC(=O)NCC3CCCO3)nc3sc(C)c(C)c3c2=O)cc1C (stereo not given),0,1,-2
CCSc1ccccc1C(=O)Nc1ccc(S(=O)(=O)Nc2ncccn2)cc1,-2,16,0
